Experimental data published in the supplement of paper PMC10849652.
Of roughly 7,900 targets only a part is listed; those with a hit were picked by preference. About 0.6% of all pairs of compound and target were hits.

Chain of UniProt Q8N4C8 (Q8N4C8 whole entry, looked up): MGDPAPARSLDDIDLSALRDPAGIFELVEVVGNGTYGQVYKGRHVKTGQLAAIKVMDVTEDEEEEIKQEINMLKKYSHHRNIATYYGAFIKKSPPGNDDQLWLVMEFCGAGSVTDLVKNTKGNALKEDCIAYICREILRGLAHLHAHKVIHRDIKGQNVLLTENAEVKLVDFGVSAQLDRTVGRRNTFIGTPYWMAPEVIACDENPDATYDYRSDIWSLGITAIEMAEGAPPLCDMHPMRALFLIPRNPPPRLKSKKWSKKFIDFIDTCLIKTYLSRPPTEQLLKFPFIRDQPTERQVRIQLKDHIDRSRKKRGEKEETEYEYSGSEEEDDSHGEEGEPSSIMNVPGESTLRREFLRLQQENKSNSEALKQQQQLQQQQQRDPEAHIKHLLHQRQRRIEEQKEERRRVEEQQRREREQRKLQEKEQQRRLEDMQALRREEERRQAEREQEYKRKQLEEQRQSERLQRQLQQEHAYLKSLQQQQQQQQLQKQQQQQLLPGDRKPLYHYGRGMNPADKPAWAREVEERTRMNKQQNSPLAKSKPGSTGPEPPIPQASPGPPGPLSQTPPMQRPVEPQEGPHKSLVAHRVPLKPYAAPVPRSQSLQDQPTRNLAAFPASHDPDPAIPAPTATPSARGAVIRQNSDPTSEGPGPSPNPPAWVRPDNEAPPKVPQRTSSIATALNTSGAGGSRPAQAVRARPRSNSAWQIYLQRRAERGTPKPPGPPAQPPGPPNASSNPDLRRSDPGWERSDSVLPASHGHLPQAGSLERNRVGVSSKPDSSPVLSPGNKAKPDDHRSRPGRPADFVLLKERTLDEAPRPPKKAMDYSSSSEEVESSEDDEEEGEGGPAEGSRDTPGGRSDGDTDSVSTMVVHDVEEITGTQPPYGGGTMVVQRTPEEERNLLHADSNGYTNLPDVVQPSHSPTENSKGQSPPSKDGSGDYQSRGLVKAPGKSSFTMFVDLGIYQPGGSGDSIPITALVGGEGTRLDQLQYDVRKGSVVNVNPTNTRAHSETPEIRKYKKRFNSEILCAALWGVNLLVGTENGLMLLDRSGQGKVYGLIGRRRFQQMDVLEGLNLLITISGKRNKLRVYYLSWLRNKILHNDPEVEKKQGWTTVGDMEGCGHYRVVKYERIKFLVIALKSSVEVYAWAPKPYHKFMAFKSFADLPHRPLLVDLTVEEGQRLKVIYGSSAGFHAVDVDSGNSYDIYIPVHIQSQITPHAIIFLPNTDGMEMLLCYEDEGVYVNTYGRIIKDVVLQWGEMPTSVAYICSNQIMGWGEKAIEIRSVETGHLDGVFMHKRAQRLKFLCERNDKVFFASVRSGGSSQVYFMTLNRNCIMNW
Chain of UniProt Q16795 (Q16795 whole entry, looked up): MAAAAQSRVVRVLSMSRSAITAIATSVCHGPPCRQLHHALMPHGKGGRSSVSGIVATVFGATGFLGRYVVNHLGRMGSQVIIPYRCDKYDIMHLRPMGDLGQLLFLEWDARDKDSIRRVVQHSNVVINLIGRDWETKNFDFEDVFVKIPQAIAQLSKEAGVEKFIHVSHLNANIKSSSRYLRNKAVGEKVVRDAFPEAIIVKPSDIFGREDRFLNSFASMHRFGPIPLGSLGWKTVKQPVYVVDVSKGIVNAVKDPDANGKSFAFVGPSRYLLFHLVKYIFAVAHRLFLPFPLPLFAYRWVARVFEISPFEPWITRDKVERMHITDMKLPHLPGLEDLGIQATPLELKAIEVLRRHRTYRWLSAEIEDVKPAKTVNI
Chain of UniProt O95747 (O95747 whole entry, looked up): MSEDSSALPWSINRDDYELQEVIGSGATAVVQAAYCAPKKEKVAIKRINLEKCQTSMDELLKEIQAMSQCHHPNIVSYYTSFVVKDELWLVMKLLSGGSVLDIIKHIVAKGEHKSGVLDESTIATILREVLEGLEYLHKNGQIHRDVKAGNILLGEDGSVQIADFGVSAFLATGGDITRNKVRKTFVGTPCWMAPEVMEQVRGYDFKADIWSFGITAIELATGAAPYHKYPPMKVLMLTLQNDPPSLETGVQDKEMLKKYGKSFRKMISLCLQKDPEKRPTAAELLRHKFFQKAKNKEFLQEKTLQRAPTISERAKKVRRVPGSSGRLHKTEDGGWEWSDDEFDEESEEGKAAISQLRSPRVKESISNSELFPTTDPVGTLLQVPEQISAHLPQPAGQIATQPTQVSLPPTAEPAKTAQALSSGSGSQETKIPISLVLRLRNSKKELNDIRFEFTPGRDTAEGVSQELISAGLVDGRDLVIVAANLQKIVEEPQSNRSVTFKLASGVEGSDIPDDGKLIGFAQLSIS
Chain of UniProt P56556 (P56556 whole entry, looked up): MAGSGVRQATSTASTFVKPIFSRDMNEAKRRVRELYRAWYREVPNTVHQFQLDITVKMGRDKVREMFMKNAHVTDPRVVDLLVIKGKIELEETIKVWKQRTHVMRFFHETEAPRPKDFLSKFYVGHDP
Chain of UniProt Q92621 (Q92621 whole entry, looked up): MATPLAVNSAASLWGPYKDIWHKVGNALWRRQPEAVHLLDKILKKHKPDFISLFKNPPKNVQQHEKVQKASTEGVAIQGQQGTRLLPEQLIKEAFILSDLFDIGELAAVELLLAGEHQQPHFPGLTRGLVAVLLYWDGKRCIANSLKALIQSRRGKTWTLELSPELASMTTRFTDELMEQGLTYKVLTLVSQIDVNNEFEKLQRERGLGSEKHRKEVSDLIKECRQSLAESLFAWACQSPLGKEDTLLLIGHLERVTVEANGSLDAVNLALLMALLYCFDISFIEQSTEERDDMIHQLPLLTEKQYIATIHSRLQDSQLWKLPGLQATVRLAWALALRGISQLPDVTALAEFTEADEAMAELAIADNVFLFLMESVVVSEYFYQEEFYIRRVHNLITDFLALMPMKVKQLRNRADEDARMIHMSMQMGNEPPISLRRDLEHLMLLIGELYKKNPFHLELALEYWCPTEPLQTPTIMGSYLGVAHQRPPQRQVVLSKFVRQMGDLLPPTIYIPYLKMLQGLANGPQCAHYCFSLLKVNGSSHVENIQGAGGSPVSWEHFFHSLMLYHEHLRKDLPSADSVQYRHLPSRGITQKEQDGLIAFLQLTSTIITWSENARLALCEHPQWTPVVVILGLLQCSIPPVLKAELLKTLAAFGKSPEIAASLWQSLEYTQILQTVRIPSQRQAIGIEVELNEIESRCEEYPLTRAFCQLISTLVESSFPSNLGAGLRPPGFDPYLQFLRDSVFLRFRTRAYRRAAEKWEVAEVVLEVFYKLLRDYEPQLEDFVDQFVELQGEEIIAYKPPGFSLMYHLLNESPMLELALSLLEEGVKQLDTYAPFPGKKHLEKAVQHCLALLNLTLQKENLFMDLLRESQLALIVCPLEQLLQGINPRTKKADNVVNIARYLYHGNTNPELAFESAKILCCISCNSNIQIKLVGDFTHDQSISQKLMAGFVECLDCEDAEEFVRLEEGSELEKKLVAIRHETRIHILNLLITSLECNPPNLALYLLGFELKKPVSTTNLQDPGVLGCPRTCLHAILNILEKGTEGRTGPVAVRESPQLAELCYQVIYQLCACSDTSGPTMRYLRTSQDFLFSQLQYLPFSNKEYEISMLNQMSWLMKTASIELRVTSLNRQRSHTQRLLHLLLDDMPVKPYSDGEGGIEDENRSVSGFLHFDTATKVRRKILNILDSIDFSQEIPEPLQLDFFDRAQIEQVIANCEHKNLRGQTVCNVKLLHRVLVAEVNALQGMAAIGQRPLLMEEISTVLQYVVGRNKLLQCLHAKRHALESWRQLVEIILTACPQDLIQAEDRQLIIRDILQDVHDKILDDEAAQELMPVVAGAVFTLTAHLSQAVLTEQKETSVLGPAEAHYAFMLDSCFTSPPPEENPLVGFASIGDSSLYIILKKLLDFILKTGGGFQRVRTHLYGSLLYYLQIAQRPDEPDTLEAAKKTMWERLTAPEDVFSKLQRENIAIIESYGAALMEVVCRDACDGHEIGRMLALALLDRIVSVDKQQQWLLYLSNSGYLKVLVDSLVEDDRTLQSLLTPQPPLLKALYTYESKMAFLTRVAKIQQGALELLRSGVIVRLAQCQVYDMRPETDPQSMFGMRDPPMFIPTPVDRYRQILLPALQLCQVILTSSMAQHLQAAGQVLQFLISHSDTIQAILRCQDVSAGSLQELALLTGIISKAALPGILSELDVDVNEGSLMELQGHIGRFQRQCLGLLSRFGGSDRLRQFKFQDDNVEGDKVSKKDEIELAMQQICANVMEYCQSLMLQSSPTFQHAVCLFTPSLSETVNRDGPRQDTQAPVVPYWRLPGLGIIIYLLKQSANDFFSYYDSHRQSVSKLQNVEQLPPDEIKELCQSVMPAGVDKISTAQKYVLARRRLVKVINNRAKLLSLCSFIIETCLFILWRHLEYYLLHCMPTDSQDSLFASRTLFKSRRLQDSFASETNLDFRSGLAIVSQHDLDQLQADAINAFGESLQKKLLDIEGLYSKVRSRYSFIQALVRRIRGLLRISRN
Chain of UniProt Q13952 (Q13952 whole entry, looked up): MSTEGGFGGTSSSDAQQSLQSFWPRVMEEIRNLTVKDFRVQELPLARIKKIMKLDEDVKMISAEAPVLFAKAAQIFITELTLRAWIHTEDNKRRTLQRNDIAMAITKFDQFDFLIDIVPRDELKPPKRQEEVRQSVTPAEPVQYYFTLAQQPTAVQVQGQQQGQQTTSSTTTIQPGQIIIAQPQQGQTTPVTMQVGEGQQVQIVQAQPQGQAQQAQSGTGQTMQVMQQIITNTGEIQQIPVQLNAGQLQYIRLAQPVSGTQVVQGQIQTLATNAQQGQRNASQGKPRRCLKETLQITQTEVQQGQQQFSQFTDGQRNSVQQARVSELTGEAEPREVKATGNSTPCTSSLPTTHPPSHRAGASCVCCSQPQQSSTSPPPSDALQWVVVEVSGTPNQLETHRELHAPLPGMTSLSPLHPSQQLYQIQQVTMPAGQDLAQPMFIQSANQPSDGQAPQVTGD
Chain of UniProt P84157 (P84157 whole entry, looked up): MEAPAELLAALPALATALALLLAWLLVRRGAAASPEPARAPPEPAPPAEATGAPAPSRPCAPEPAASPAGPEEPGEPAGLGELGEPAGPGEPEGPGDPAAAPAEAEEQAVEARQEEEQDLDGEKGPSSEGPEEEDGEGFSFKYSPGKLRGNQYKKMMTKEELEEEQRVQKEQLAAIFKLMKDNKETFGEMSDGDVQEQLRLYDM

These targets were tested with CC1=C(C(CC(=O)N1)C2=CC=C(C=C2)C(F)(F)F)C(=O)NC3=C(C=C4C(=C3)C=NN4)F (assay: log2 fold change, soluble protein after heating vs DMSO (PISA); higher = thermal stabilisation; K562 cells, 10 uM, 30 min; active = over 0.2 and 3.5 SD of the protein, either way, in both replicates (recomputed)).
Procedure, shortened: (§1)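 K562 cells at 2×10^6 cells/mL were given 10 μM compound for 30 min. Aliquots then went through 3 min of heating across 48°C-58°C, were pooled, and were extracted in PBS with 0.5% NP-40 at 4°C, and the supernatant after 21,000xg for 90 min was quantified by TMTpro 16plex LC-MS/MS with channel sums equalised. Thermal stability relative to control samples, from duplicates, is given as log2 fold change.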
NDUFA6 (UniProt P56556) was tested, and the log2 fold change was -0.03 (inactive).
In the case of MORF4L2 (UniProt Q15014), the log2 fold change is reported as 0.028 (inactive).
For NOL7 (UniProt Q9UMY1), the log2 fold change was 0.059 (inactive).
With NELFA (UniProt Q9H3P2) the log2 fold change was -0.11 (inactive).
In the case of NHLRC2 (UniProt Q8NBF2), the log2 fold change is reported as 0.004 (inactive).
In the case of MRPS25 (UniProt P82663), the log2 fold change is reported as -0.106 (inactive).
With MINK1 (UniProt Q8N4C8) the log2 fold change was -0.017 (inactive).
With OSBPL8 (UniProt Q9BZF1) the log2 fold change was -0.076 (inactive).
For NDUFA9 (UniProt Q16795), the log2 fold change was -0.01 (inactive).
For NTMT1 (UniProt Q9BV86), the log2 fold change was -0.082 (inactive).
NFATC3 (UniProt Q12968) was tested, and the log2 fold change was 0.015 (inactive).
For NAA11 (UniProt Q9BSU3), the log2 fold change was -0.007 (inactive).
With NUDT1 (UniProt P36639) the log2 fold change was -0.069 (inactive).
In the case of MRPS18B (UniProt Q9Y676), the log2 fold change is reported as 0.056 (inactive).
NOP56 (UniProt O00567) was tested, and the log2 fold change was 0.086 (inactive).
In the case of MRPS15 (UniProt P82914), the log2 fold change is reported as -0.01 (inactive).
MXRA7 (UniProt P84157) was tested, and the log2 fold change was -0.011 (inactive).
In the case of NPC1 (UniProt O15118), the log2 fold change is reported as 0.078 (inactive).
With NUCKS1 (UniProt Q9H1E3) the log2 fold change was 0.021 (inactive).
In the case of NCAPG (UniProt Q9BPX3), the log2 fold change is reported as -0.011 (inactive).
With NDUFB7 (UniProt P17568) the log2 fold change was 0.014 (inactive).
With NACC1 (UniProt Q96RE7) the log2 fold change was 0.034 (inactive).
With NDUFS8 (UniProt O00217) the log2 fold change was 0.034 (inactive).
In the case of NCL (UniProt P19338), the log2 fold change is reported as 0.039 (inactive).
For NOB1 (UniProt Q9ULX3), the log2 fold change was 0.047 (inactive).
For NDUFA12 (UniProt Q9UI09), the log2 fold change was -0.012 (inactive).
With NBN (UniProt O60934) the log2 fold change was -0.029 (inactive).
With NIBAN1 (UniProt Q9BZQ8) the log2 fold change was -0.002 (inactive).
OXSR1 (UniProt O95747) was tested, and the log2 fold change was 0.02 (inactive).
For NFYC (UniProt Q13952), the log2 fold change was 0.046 (inactive).
In the case of NAPG (UniProt Q99747), the log2 fold change is reported as 0 (inactive).
NUP210 (UniProt Q8TEM1) was tested, and the log2 fold change was 0.026 (inactive).
MRPS24 (UniProt Q96EL2) was tested, and the log2 fold change was -0.031 (inactive).
NMT1 (UniProt P30419) was tested, and the log2 fold change was 0.009 (inactive).
NUP205 (UniProt Q92621) was tested, and the log2 fold change was -0.005 (inactive).
MRPL46 (UniProt Q9H2W6) was tested, and the log2 fold change was -0.004 (inactive).
MON1B (UniProt Q7L1V2) was tested, and the log2 fold change was -0.023 (inactive).
In the case of NFX1 (UniProt Q12986), the log2 fold change is reported as 0.011 (inactive).
MRPS16 (UniProt Q9Y3D3) was tested, and the log2 fold change was 0 (inactive).

What follows are targets tested with CC1=C(C2=C(C=C1)C(=O)C3=CC=CC=C3N2CCCN)C in the same assay as above.
Procedure, shortened: as §1
For NDUFA6 (UniProt P56556), the log2 fold change was 0.175 (inactive).
With MORF4L2 (UniProt Q15014) the log2 fold change was 0.005 (inactive).
In the case of NOL7 (UniProt Q9UMY1), the log2 fold change is reported as -0.485 (inactive).
For NELFA (UniProt Q9H3P2), the log2 fold change was 0.252 (inactive).
For NHLRC2 (UniProt Q8NBF2), the log2 fold change was 0.023 (inactive).
With MRPS25 (UniProt P82663) the log2 fold change was -0.091 (inactive).
With MINK1 (UniProt Q8N4C8) the log2 fold change was 0.061 (inactive).
In the case of OSBPL8 (UniProt Q9BZF1), the log2 fold change is reported as 0.045 (inactive).
In the case of NDUFA9 (UniProt Q16795), the log2 fold change is reported as 0.086 (inactive).
With NTMT1 (UniProt Q9BV86) the log2 fold change was 0.157 (inactive).
In the case of NFATC3 (UniProt Q12968), the log2 fold change is reported as -0.036 (inactive).
With NAA11 (UniProt Q9BSU3) the log2 fold change was 0 (inactive).
For NUDT1 (UniProt P36639), the log2 fold change was 0.074 (inactive).
MRPS18B (UniProt Q9Y676) was tested, and the log2 fold change was -0.068 (inactive).
NOP56 (UniProt O00567) was tested, and the log2 fold change was 0.187 (inactive).
MRPS15 (UniProt P82914) was tested, and the log2 fold change was -0.2 (inactive).
MXRA7 (UniProt P84157) was tested, and the log2 fold change was -0.045 (inactive).
For NPC1 (UniProt O15118), the log2 fold change was -0.147 (inactive).
NUCKS1 (UniProt Q9H1E3) was tested, and the log2 fold change was -0.454 (active).
NCAPG (UniProt Q9BPX3) was tested, and the log2 fold change was 0.016 (inactive).
With NDUFB7 (UniProt P17568) the log2 fold change was 0.004 (inactive).
With NACC1 (UniProt Q96RE7) the log2 fold change was -0.193 (inactive).
NDUFS8 (UniProt O00217) was tested, and the log2 fold change was 0.075 (inactive).
For NCL (UniProt P19338), the log2 fold change was -0.891 (active).
For NOB1 (UniProt Q9ULX3), the log2 fold change was -0.031 (inactive).
In the case of NDUFA12 (UniProt Q9UI09), the log2 fold change is reported as 0.122 (inactive).
NBN (UniProt O60934) was tested, and the log2 fold change was -0.02 (inactive).
For NIBAN1 (UniProt Q9BZQ8), the log2 fold change was 0.02 (inactive).
For OXSR1 (UniProt O95747), the log2 fold change was 0.106 (inactive).
In the case of NFYC (UniProt Q13952), the log2 fold change is reported as 0.332 (active).
With NAPG (UniProt Q99747) the log2 fold change was 0.016 (inactive).
With NUP210 (UniProt Q8TEM1) the log2 fold change was 0.047 (inactive).
MRPS24 (UniProt Q96EL2) was tested, and the log2 fold change was -0.227 (inactive).
In the case of NMT1 (UniProt P30419), the log2 fold change is reported as -0.051 (inactive).
In the case of NUP205 (UniProt Q92621), the log2 fold change is reported as 0.018 (inactive).
In the case of MRPL46 (UniProt Q9H2W6), the log2 fold change is reported as -0.026 (inactive).
For MON1B (UniProt Q7L1V2), the log2 fold change was 0 (inactive).
NFX1 (UniProt Q12986) was tested, and the log2 fold change was -0.043 (inactive).
In the case of MRPS16 (UniProt Q9Y3D3), the log2 fold change is reported as -0.126 (inactive).
